As a reminder, the AC50 is the concentration at which the activity in the assay is half-maximal.

The conditions of assay [1]: Ebola virus entry assay, green fluorescence channel.
The conditions of assay [2]: Ebola virus entry assay, blue channel fluorescence.
For assay [3] the following is noted: Ebola virus entry assay, ratio channel.
For assay [4] the following is noted: Ebola virus entry assay, green channel fluorescence.
The conditions of assay [5]: Ebola virus entry assay, reporter ratio channel; Channel type: primary.

Values without a mark were called inactive. For some of these results: Potency and affinity values are given separately. Calls of active or inactive are those of the source. No rule for the calls is given here.
For efficacy in this document: 0% is about no effect.

With `OC(CCN1CCCCC1)(c1ccccc1)C1CC2C=CC1C2` (stereo not given), the efficacy in assay [1] is -14.6%. Further, the AC50 in assay [2] was 12.6 µM (active). The result in assay [3], in assay [4] and in assay [5] was inactive.
`CCN(CC)CCOc1ccc2c(c1)C(=O)c1cc(OCCN(CC)CC)ccc1-2`: in assay [1], the efficacy was 9%. The AC50 in assay [2], in assay [3] and in assay [5] was 1.41 µM (active) in each case. The compound was called inactive in assay [4].
For `N=C(N)c1ccc2cc(OC(=O)c3ccc(N=C(N)N)cc3)ccc2c1`, in assay [1], the efficacy is 15%. Also, the compound was classed as inactive in assay [2], in assay [3], in assay [4] and in assay [5].
As for `CC(=O)Oc1ccc2c(c1)CC[C@@H]1[C@@H]2CC[C@]2(C)[C@@H](O)CC[C@@H]12`, in assay [1], the efficacy is 11.1%. Besides, the AC50 was 35.5 µM (active) in assay [2], 22.4 µM (active) in assay [3] and 22.4 µM (active) in assay [5]. Also, the compound was classed as inactive in assay [4].
On to `CC(C)NCC(O)c1ccc2ccccc2c1` (stereo not given), for which the efficacy in assay [1] is 20.8%. The results for the AC50 in assay [2], in assay [3] and in assay [5] were 31.6 µM (active), 25.1 µM (active) and 25.1 µM (active), respectively. Moreover, in assay [4], the call was inactive.
Consider `Fc1ccc(C(c2ccc(F)cc2)N2CCNCC2)cc1`, for which the efficacy in assay [1] was 28.7%. For the same compound, the AC50 in assay [2], in assay [3] and in assay [5] was 10 µM (active) throughout. For the same compound, the call in assay [4] was inactive.
On to `O=C(Nc1ccc(Cl)cc1)Nc1ccc(Cl)c(Cl)c1`, for which the efficacy in assay [1] was -28.2%. In addition, the AC50 in assay [2] was 15.8 µM (active); in assay [3], 12.6 µM (active); in assay [5], 12.6 µM (active). The compound was called inactive in assay [4].
For `Cc1c(-c2ccccc2)oc2c(C(=O)OCCN3CCCCC3)cccc2c1=O`, the efficacy in assay [1] is -55.6%. For the same compound, the call in assay [2], in assay [3], in assay [4] and in assay [5] was inactive.
As for `CCCC(=O)O[C@]1(C(=O)CCl)[C@@H](C)C[C@H]2[C@@H]3CCC4=CC(=O)C=C[C@]4(C)[C@@]3(F)C(=O)C[C@@]21C`, the efficacy in assay [1] was 17%. For the same compound, the AC50 was 35.5 µM (active) in assay [2], 20 µM (active) in assay [3] and 20 µM (active) in assay [5]. Moreover, the call in assay [4] was inactive.
On to `CCCOc1ccc2nc(NC(=O)OC)[nH]c2c1`, for which the efficacy in assay [1] is -28.5%. Besides, the concentration at half-maximal activity (AC50) in assay [2] was 0.501 µM (active); in assay [3], 0.562 µM (active); in assay [5] it was 0.562 µM (active). The outcome in assay [4] was inactive.
For `C[N+]1(CC2COC(c3ccccc3)(c3ccccc3)O2)CCCCC1` (stereo not given), the efficacy in assay [1] was 25%. In addition, the outcome in assay [2], in assay [3], in assay [4] and in assay [5] was inactive.
On to `Cc1ccc(Cl)c(OCC(O)CNC(C)(C)C)c1` (stereo not given), for which, in assay [1], the efficacy was -22.3%. The AC50 in assay [2] was 15.8 µM (active); in assay [3] it was 28.2 µM (active); in assay [5], 28.2 µM (active). The compound was called inactive in assay [4].
Turning to `CCOC(=O)C1=C[C@]2(CC)CCCN3CCc4c(n1c1ccccc41)[C@@H]32`, in assay [1], the efficacy was -42.6%. In addition, the AC50 in assay [2] was 12.6 µM (active); in assay [3] it was 17.8 µM (active); in assay [5], 17.8 µM (active). Also, in assay [4], the outcome was inactive.
With `CN(Cc1cc(Br)cc(Br)c1N)C1CCCCC1`, the efficacy in assay [1] is 17.3%. For the same compound, the AC50 in assay [2] is 22.4 µM (active); in assay [3], 20 µM (active); in assay [5], 20 µM (active). The call in assay [4] was inactive.
Consider `Cc1cccc(N(C)C(=S)Oc2ccc3ccccc3c2)c1`, for which the efficacy in assay [1] is 22.5%. The AC50 in assay [2], in assay [3] and in assay [5] was 25.1 µM (active) in each case. For the same compound, in assay [4], the compound was classed as inactive.
As to `CCC1(c2cnc[nH]2)Cc2ccccc2C1`, the efficacy in assay [1] is -11.3%. The AC50 in assay [2] is 25.1 µM (active); in assay [5], 31.6 µM (active). In addition, the result in assay [3] and in assay [4] was inactive.
For `COc1ccc2cc3[n+](cc2c1OC)CCc1cc2c(cc1-3)OCO2`, in assay [1], the efficacy was 30.3%. For the same compound, the result in assay [2], in assay [3], in assay [4] and in assay [5] was inactive.
Take `COc1cc([C@H]2Oc3cc([C@H]4Oc5cc(O)cc(O)c5C(=O)[C@@H]4O)ccc3O[C@@H]2CO)ccc1O`: in assay [1], the efficacy is 13.5%. Also, the figures for the AC50 in assay [2] and in assay [5] were 39.8 µM (active) and 44.7 µM (active), respectively. The outcome in assay [3] and in assay [4] was inactive.
Regarding `Oc1c(Cl)cc(Cl)c(Cl)c1Cc1c(O)c(Cl)cc(Cl)c1Cl`, the efficacy in assay [1] is 19.2%. For the same compound, the AC50 was 28.2 µM (active) in assay [2], 15.8 µM (active) in assay [3] and 15.8 µM (active) in assay [5]. For the same compound, in assay [4], the compound was called inactive.
In the case of `C=CCOc1ccccc1OCC(O)CNC(C)C` (stereo not given), in assay [1], the efficacy was -13.2%. The AC50 in assay [2], in assay [3] and in assay [5] was 14.1 µM (active) in each case. Further, the result in assay [4] was inactive.
With `O=C(Nc1ccc([N+](=O)[O-])cc1Cl)c1cc(Cl)ccc1O`, the efficacy in assay [1] is 35.2%. Besides, the AC50 in assay [2] is 0.891 µM (active); in assay [3], 1 µM (active); in assay [5], 1 µM (active). Also, the outcome in assay [4] was inactive.
For the compound `Clc1ccc(C(Cn2ccnc2)OCc2ccsc2Cl)c(Cl)c1` (stereo not given), the efficacy in assay [1] is 49.7%. Besides, the concentration at half-maximal activity (AC50) in assay [2] was 10 µM (active); in assay [3] it was 8.91 µM (active); in assay [5], 8.91 µM (active). In addition, the result in assay [4] was inactive.
For `CN(C)CCN1C(=O)c2ccccc2N(C)c2ccccc21`, the efficacy in assay [1] was -25.3%. The AC50 in assay [2] and in assay [5] was 39.8 µM (active) throughout. Besides, the result in assay [3] and in assay [4] was inactive.
On to `CCN(CC)CCNC(C(=O)OCCC(C)C)c1ccccc1` (stereo not given), for which the efficacy in assay [1] was 47.8%. Also, the AC50 in assay [2] is 31.6 µM (active); in assay [3], 22.4 µM (active); in assay [5] it was 22.4 µM (active). Also, in assay [4], the compound was classed as inactive.
Consider `COc1ccc(CN2CCN(C(c3ccc(F)cc3)c3ccc(F)cc3)CC2)c(OC)c1OC`, for which the efficacy in assay [1] is 25.5%. Moreover, the AC50 in assay [2] is 7.08 µM (active); in assay [3], 10 µM (active); in assay [5], 10 µM (active). Further, the compound was called inactive in assay [4].
For the compound `C#C[C@]1(OC(C)=O)CC[C@H]2[C@@H]3CCC4=C/C(=N/O)CC[C@@H]4[C@H]3CC[C@@]21CC`, the efficacy in assay [1] is -27.8%. Besides, the AC50 in assay [2] and in assay [5] was 39.8 µM (active) throughout. Further, the result in assay [3] and in assay [4] was inactive.
On to `CC(C)(C)CC(C)(C)c1ccc(O)c(Cc2ccc(Cl)cc2Cl)c1`, for which the efficacy in assay [1] was 12.2%. The AC50 is 22.4 µM (active) in assay [2], 14.1 µM (active) in assay [3] and 14.1 µM (active) in assay [5]. For the same compound, the compound was called inactive in assay [4].
With `CCN(CC)CCSC(=O)C(c1ccccc1)c1ccccc1`, the efficacy in assay [1] is -29.7%. For the same compound, the AC50 in assay [2] is 31.6 µM (active); in assay [5], 39.8 µM (active). Further, the result in assay [3] and in assay [4] was inactive.
For the compound `CN(C)CCN(Cc1cccs1)c1ccccn1`, the efficacy in assay [1] was 21.2%. Further, the AC50 in assay [2] was 31.6 µM (active); in assay [3] it was 17.8 µM (active); in assay [5], 17.8 µM (active). Besides, the compound was called inactive in assay [4].

These data come from PubChem BioAssay (NCATS).
